Compound activity (PubChem)
Exocytosis inh = lytic granule exocytosis inhibition; inhibition, % at 10 µM; 360,000 compounds, 0.66% hits; TALL-104 LAMP-1 surface exposure, flow cytometry; cells stimulated with thapsigargin and PMA;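 active means inhibition above about 55%, limit read from the data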
PG9 binder = small molecules binding HIV-1 gp120 antibody PG9. TR-FRET gp120-PG9 antibody binding. inhibition, % at 6.7 µM. 360,000 compounds, 0.43% hits. AID 624416; in the data active means inhibition above about 8.5%
ABCB6 inh MLPCN = blocks the human ABCB6 transporter; AID 602162; K562-ABCB6 porphyrin accumulation, flow cytometry, 1 h; stronger effect = lower value; Q9NP58; fluorescence ratio to DMSO, % at 10 µM; 360,000 compounds, 0.19% hits;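 active means fluorescence ratio to DMSO below 75%, the collection mean minus 3 SD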;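 further: signal is porphyrin accumulated inside mitochondria; lower ratio means ABCB6 inhibition with less porphyrin fluorescence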
Target sequence (Q9NP58 whole entry, looked up): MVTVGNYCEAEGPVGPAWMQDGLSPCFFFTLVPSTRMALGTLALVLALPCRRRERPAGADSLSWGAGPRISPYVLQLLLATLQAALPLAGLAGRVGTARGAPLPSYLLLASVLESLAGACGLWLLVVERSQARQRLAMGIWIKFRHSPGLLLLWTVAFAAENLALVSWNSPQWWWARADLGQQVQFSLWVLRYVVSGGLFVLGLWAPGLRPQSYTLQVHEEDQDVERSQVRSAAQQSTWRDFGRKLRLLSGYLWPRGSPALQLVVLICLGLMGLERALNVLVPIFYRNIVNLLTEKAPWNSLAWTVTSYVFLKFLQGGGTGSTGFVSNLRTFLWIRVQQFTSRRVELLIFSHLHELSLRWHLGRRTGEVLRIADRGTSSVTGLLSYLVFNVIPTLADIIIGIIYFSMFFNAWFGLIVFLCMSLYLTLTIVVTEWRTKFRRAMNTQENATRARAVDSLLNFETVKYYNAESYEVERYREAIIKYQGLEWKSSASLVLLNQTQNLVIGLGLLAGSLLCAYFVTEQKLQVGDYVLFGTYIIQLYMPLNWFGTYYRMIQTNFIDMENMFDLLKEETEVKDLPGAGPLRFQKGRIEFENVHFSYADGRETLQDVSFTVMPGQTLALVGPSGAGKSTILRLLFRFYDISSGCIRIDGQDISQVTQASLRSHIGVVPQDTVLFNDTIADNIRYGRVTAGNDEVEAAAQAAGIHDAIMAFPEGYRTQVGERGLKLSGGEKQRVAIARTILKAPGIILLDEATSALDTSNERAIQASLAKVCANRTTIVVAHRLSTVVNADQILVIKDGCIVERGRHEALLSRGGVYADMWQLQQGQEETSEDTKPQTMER
rCAG RNA binder = molecules binding r(CAG) RNA repeats. r(CAG) RNA repeat, TO-PRO-1 dye displacement fluorescence. inhibition, % at 3 µM. 370,000 compounds, 1.3% hits;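 active means inhibition above the plate cutoff, the mean of all test compounds on that plate plus 3 SD, cut at about 35% in these data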;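 further: higher means more dye released from RNA so lower well fluorescence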
Granule exo CP1 = lytic granule exocytosis inhibition | shares compounds with Exocytosis inh | AID 651954 | TALL-104 cells, LAMP-1 externalization, flow cytometry; stimulated with PMA plus thapsigargin | inhibition, % at 10 µM | 1,500 compounds, 11% hits; in the data active means inhibition above about 60%
A number is an active result. The list is not random: actives were taken first. Their share in the collection is about 2.5%.

Results for O=C(O)c1nn(CCOc2cccc(Br)c2)c(=O)c2ccccc12 ?
Exocytosis inh: 73; PG9 binder: inactive; ABCB6 inh MLPCN: inactive; rCAG RNA binder: inactive; Granule exo CP1: inactive

What do the screens show for `COc1ccc(-c2ccc(CO)o2)cc1N`?
Exocytosis inh: inactive; PG9 binder: inactive; ABCB6 inh MLPCN: inactive; rCAG RNA binder: inactive

Results for Cn1c(SC2CCCCC2=O)nnc1-c1ccccc1F (configuration not stated) ?
Exocytosis inh: inactive; PG9 binder: inactive; ABCB6 inh MLPCN: inactive; rCAG RNA binder: inactive

How did COc1cc(NC(=O)c2cc(OC)c(OC)c(OC)c2)c2ncccc2c1 do in these assays?
Exocytosis inh: 93.5; PG9 binder: inactive; ABCB6 inh MLPCN: inactive; rCAG RNA binder: inactive; Granule exo CP1: inactive

How did C=CCn1c(SCC(=O)Nc2ccccc2C)nc(O)cc1=O do in these assays?
Exocytosis inh: inactive; PG9 binder: inactive; ABCB6 inh MLPCN: inactive; rCAG RNA binder: inactive

How did CCOC(=O)C1(CCOc2ccccc2)CCN(Cc2ccc(OC)c(O)c2)CC1 do in these assays?
Exocytosis inh: 71; PG9 binder: inactive; ABCB6 inh MLPCN: inactive; rCAG RNA binder: inactive; Granule exo CP1: inactive

What do the screens show for `CCOC(=O)c1c(CSc2cccs2)n(C)c2cc(Br)c(O)c(CN(C)C)c12`?
Exocytosis inh: 90; PG9 binder: inactive; ABCB6 inh MLPCN: inactive; rCAG RNA binder: inactive; Granule exo CP1: inactive

Results for CCOC(=O)COc1ccccc1C(=O)c1cnn(-c2ccccc2)c1 ?
Exocytosis inh: 62; PG9 binder: inactive; ABCB6 inh MLPCN: inactive; rCAG RNA binder: inactive; Granule exo CP1: inactive

How did O=C(CSCCO)Nc1ccccc1 do in these assays?
Exocytosis inh: inactive; PG9 binder: inactive; ABCB6 inh MLPCN: inactive; rCAG RNA binder: inactive

Results for CC(C)NC(=O)c1ccccc1NS(=O)(=O)c1ccc(Br)s1 ?
Exocytosis inh: 59; PG9 binder: inactive; ABCB6 inh MLPCN: inactive; rCAG RNA binder: inactive; Granule exo CP1: inactive

How did Cc1c(NC(=O)COc2cccc(Br)c2)c(=O)n(-c2ccccc2)n1C do in these assays?
Exocytosis inh: 70; PG9 binder: inactive; ABCB6 inh MLPCN: inactive; rCAG RNA binder: inactive; Granule exo CP1: inactive

What do the screens show for `COc1cc(C(C)=O)ccc1OCC(=O)NCC(c1ccc(F)cc1)N1CCOCC1` (configuration not stated)?
Exocytosis inh: 62; PG9 binder: inactive; ABCB6 inh MLPCN: inactive; rCAG RNA binder: inactive; Granule exo CP1: inactive

Results for CC(C)C(C(=O)NCc1ccccc1)N1CCN(CCN2CCOCC2)CC1 (configuration not stated) ?
PG9 binder: inactive; rCAG RNA binder: inactive

What do the screens show for `O=C(O)c1cccc2[nH]c(C(F)(F)F)nc12`?
Exocytosis inh: inactive; PG9 binder: inactive; ABCB6 inh MLPCN: inactive; rCAG RNA binder: inactive

Results for CCS(=O)(=O)c1ncc(Cl)c(C(=O)Nc2ccc(S(=O)(=O)N(C)c3ccccc3)cc2)n1 ?
Exocytosis inh: 56; PG9 binder: inactive; ABCB6 inh MLPCN: 39; rCAG RNA binder: inactive; Granule exo CP1: inactive

Results for CC1(C)CC2CC(C)(CN2C(=O)NC(=O)c2ccccc2)C1 (configuration not stated) ?
Exocytosis inh: 66; PG9 binder: inactive; ABCB6 inh MLPCN: inactive; rCAG RNA binder: inactive; Granule exo CP1: inactive

Results for CNS(=O)(=O)c1cccc(C(=O)OCC(=O)Nc2ccc3ccccc3c2)c1 ?
Exocytosis inh: inactive; PG9 binder: inactive; ABCB6 inh MLPCN: inactive; rCAG RNA binder: inactive

What do the screens show for `CN(C)CCCN1C(=O)c2cccc3c([N+](=O)[O-])ccc(c23)C1=O`?
Exocytosis inh: 57; PG9 binder: inactive; ABCB6 inh MLPCN: inactive; rCAG RNA binder: inactive; Granule exo CP1: inactive

What do the screens show for `CC(C)NC(=O)c1cc(-c2ccc(F)cc2OC(C)C)n[nH]1`?
Exocytosis inh: inactive; PG9 binder: inactive; ABCB6 inh MLPCN: inactive; rCAG RNA binder: inactive

Results for CCOC(=O)C1(Cc2ccccc2)CCN(Cc2ccc(C)s2)CC1 ?
Exocytosis inh: 64; PG9 binder: inactive; ABCB6 inh MLPCN: inactive; rCAG RNA binder: inactive; Granule exo CP1: inactive

Results for c1ccc(CN2CCCC3(CCCN(Cc4nc(COc5ccccc5)no4)C3)C2)cc1 (configuration not stated) ?
Exocytosis inh: 60; PG9 binder: inactive; ABCB6 inh MLPCN: inactive; rCAG RNA binder: inactive; Granule exo CP1: inactive
